Source: PubChem BioAssay
hgDAF12 agonist – agonists of H. glycines DAF-12 nuclear receptor. HEK293 GAL4-hgDAF12 UAS-luciferase reporter, agonist luminescence; normalized to butyrate control. activation, % at 6.8 µM. hit rate 1.8% among 370,000. AID 687014;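 active = activation above a cutoff set at the mean of all screened compounds plus 3 SD, cut at about 10% in these data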;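 also: 0% = DMSO wells and 100% = sodium butyrate wells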
ssDAF-12 act – activates DAF-12 receptor from parasite S. stercoralis. HEK293 ssDAF-12/GRIP1 lit1-tk-luc reporter, luminescence; % of 3 µM dafachronic acid response. activation, % at 6.8 µM. hit rate 1% among 370,000. AID 652126;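 active = activation above the mean over all tested compounds plus 3 SD, cut at about 0.9% in these data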;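 also: 0% = DMSO-only wells and 100% = 3 µM delta7-dafachronic acid wells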
SMARCA2 act – increases SMARCA2 function in MMTV reporter cells; hit rate 1% among 370,000; activation, % at 9.1 µM; AID 652017; MG213 cells, MMTV-luciferase reporter, dexamethasone, overnight; in the data active = activation above about 7.8%;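 also: 0% = vehicle wells and 100% = reference activator wells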
DAX1 inh-1 – inhibitors of human orphan nuclear receptor DAX1 (NR0B1) | P51843 | HEK293 Gal4-DAX1 luciferase reporter, luminescence | inhibition, % at 6.75 µM | hit rate 0.99% among 340,000 | AID 504766;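 active = inhibition above the mean over all tested compounds plus 3 SD, cut at about 4.2% in these data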;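 also: 0% = DAX1-transfected cells with DMSO and 100% = empty-vector control cells with DMSO; inhibition shows as a rise in luminescence from relieved DAX1 repression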
Target sequence (P51843 207-470 limits assumed): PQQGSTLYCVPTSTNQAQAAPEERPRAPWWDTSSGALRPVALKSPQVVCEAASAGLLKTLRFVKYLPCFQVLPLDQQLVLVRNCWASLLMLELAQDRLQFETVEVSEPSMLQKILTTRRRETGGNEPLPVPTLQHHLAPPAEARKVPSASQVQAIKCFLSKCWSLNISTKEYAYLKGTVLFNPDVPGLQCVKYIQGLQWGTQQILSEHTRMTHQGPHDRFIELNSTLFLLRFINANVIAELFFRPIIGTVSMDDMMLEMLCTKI
DAX1 inh-2 – DAX1 (NR0B1) inhibition, primary screen; HEK293T StAR-luciferase reporter, SF-1/DAX-1 repression relief; inhibition, % at 6.8 µM; hit rate 1.1% among 370,000; AID 652010;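 active = inhibition above the mean over all tested compounds plus 3 SD, cut at about 3.6% in these data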;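 also: 0% = DAX-1 cells with DMSO and 100% = cells lacking DAX-1 with DMSO; higher inhibition means more luminescence from relief of DAX-1 repression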
hcDAF12 agonist – H. contortus DAF-12 activation, primary screen. hit rate 1.4% among 370,000. activation, % at 6.8 µM. AID 652067. HEK293 hcDAF-12 lit1-tk-luc reporter, luminescence; 0% DMSO, 100% Δ7-dafachronic acid;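 active = activation above the mean of all tested compounds plus 3 SD, cut at about 5.5% in these data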;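 also: 100% = response to 3 µM Δ7-dafachronic acid high control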
An asterisk follows results filed as active; · = no result given. An excerpt weighted towards active compounds, which were near 4.8% of everything screened.

SMILES	hgDAF12 agonist	ssDAF-12 act	SMARCA2 act	DAX1 inh-1	DAX1 inh-2	hcDAF12 agonist
CCOc1ccc2nc(NC(=O)CN3CCN(CC)CC3)sc2c1	4	-1	1	0	0	0
Cc1nc(CNC(=O)c2cc(COc3c(F)cccc3F)on2)cs1	-1	-2	-3	6.3*	0	1
COc1ccc(-c2ccc(SCC(=O)NC3CCCC3)nn2)cc1	2	-1	-4	4.4*	0	1
COc1ccc(Cn2cc(CN3[C@@H](c4ccccc4)COc4cc(Br)ccc4S3(=O)=O)nn2)cc1	0	-1	3	·	0	2
Cc1cc(Cl)ccc1OCCCC(=O)NO	12*	-1	-3	0	-1	-2
COc1ccc(OCc2cc(C(=O)N(C)C3CCOCC3)no2)c2ccccc12	4	1.0*	0	2	0	5
Cc1ccc(-c2cc(-c3nnc(SCC(=O)Nc4cccc5ccccc45)n3N)[nH]n2)cc1	-1	-1	-6	·	0	0
O=C(Nc1nc2ncccn2c1-c1ccc(F)cc1)c1ccc(F)cc1	1	-1	-1	·	-2	-2
O=C(CSc1ncccn1)Nc1cccc2ccccc12	3	-1	-2	0	0	6.2*
Cc1ccc(N/C=C/c2onc(C)c2[N+](=O)[O-])cc1	10	-1	3	5.6*	2	4
COc1ccc(N2C(=O)c3ccccc3NC23CCC(C)CC3)cc1 (stereo not drawn)	13*	-1	4	1	1	2
Cc1ccccc1C(=O)NC1CCCCN(C)C1=O (stereo not drawn)	-3	-1	-2	·	1	0
CC(=O)N1CCCN(C(=O)c2ccc3nc(Cc4ccccc4F)oc3c2)CC1	0	-1	0	2	-1	-2
Cc1ccc(C2(c3noc(CN(C)Cc4cccnc4)n3)CCCC2)cc1	0	-1	-4	4.5*	0	-1
CC(=O)N1CCCN(S(=O)(=O)c2ccc3c(c2)c(=O)n(C)c(=O)n3C)CC1	1	-1	-3	·	1	2
Cc1noc(N)c1C(=O)Nc1ccc(C(C)(C)C)cc1	13*	0	2	3	2	1
O=C(COC(=O)Cn1cnc2ccccc2c1=O)Nc1ccc(Cl)c(C(F)(F)F)c1	-3	1.5*	-2	1	0	-1
N#Cc1ccccc1NC(=O)c1cc(=O)c2ccccc2o1	11*	-2	-2	1	1	-1
Cc1ccc(C23CC4CC(CC(CN)(C4)C2)C3)cc1	0	0	0	4.9*	0	2
O=C1CC(=O)N(c2cccc(F)c2)N1	1	0	-1	6.0*	0	-1
Cn1c(/N=C/c2ccc3c(c2)OCO3)nc2ccccc21	1	-1	2	0	0	5.9*
CCOC(=O)CNC(=O)CSc1nc2ccccc2c(=O)n1-c1ccc(Cl)cc1	-1	-2	-5	·	-1	-3
CCOC(=O)c1ccc2[nH]c(C)c(C)c2c1	7	-1	7.9*	0	2	1
CCN1CCN(Cc2c(OC)ccc3ccccc23)CC1	1	-1	-1	2	0	-1
COc1cccc(-c2cnc3c(NC=O)cc(-c4cc(OC)c(OC)c(OC)c4)cn23)c1	-1	-1	-1	·	-2	-3
SMILES	hgDAF12 agonist	ssDAF-12 act	SMARCA2 act	DAX1 inh-1	DAX1 inh-2	hcDAF12 agonist
O=C(NCCc1c[nH]c2ccccc12)OCc1cn(-c2cccc(C(F)(F)F)c2)nn1	1	-1	-4	·	0	1
COc1ccc2[nH]cc(C(=O)CN3CCC(C)CC3)c2c1	7	1.3*	4	3	1	3
CN(C)c1ccc(-c2nnc(SCC3CCCO3)n2C)cc1 (stereo not drawn)	8	0	2	4.8*	2	2
CSc1ccccc1OCc1cc(C(=O)N(C)Cc2nonc2C)no1	3	-1	3	2	4.0*	2
CC1=CC(c2ccccc2)n2nnnc2N1 (stereo not drawn)	3	0	-3	11*	0	-1
CC(C)Cn1nc(NC(=O)c2ccco2)c2cc3ccccc3nc21	2	-2	0	-1	0	-2
Nn1c(SCc2cccc(F)c2)nnc1-c1cccnc1	2	1.1*	1	5.7*	0	-1
Oc1ccc(-c2nnc(SCC3CCCCC3)o2)cc1	11*	0	3	1	3	1
CCCCN1C[C@@H](COCc2ccccc2)Oc2cc(F)ccc2S1(=O)=O	10	-1	-1	·	0	-1
CSc1nc2ccc(NC(=O)C3=NN(c4ccccc4)C(=O)CC3)cc2s1	-3	-1	-1	-1	-1	1
CCN(CC)c1ccc([C@H]2[C@@H]3CCCC[C@]3(O)CCN2CC(=O)NCc2ccco2)cc1	0	-1	-2	4.7*	0	-2
C=CCNc1cccc2c1S(=O)(=O)N[C@H](Cc1ccccc1)CO2	1	-1	-2	·	0	-1
CN(Cc1ccccc1)C(=O)OCc1cn(Cc2ccccc2F)nn1	1	-2	-2	·	0	-1
CCC(C)N(C(=O)CNc1nnnn1-c1ccccc1)C(C)CC (stereo not drawn)	-2	-1	-6	·	0	-1
N=c1n(CCN2CCCCC2)c2ccccc2n1CC(=O)c1cccc([N+](=O)[O-])c1	3	-1	8.6*	2	0	2
C/C(=N\Nc1nc2ccccc2s1)c1ccc2c(c1)OCO2	7	0	3	1	1	2
COC(=O)c1cccc(NC(=O)CSc2nnc(COc3ccc(C#N)cc3)n2-c2ccccc2)c1	0	-1	-3	5.1*	-1	-2
CC(COc1ccccc1)CN1CCC(C(O)(c2ccccc2)c2ccccc2)CC1 (stereo not drawn)	-3	-2	-2	·	-1	-3
CC(C)(C)OC(=O)NCc1cc(F)ccc1/C=C/S(=O)(=O)NCc1ccc(F)cc1	-2	-2	-2	·	-2	-2
